# Shown is part of a subset that was picked to be rich in hits.
# TTR transcr act: increases transthyretin transcription. SH-SY5Y TTR promoter Gaussia luciferase, luminescence; 100% = recombinant luciferase protein wells. activation, % at 16.7 µM. hit rate 1.3% among 92,000. AID 1117267;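 active = activation above the mean of all tested compounds plus 3 SD, cut at about 9.5% in these data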;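 note: cells exposed to compounds for one day before reading; 0% = median of all test compound wells on the plate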
# HuH7 TTR inh: counter-screen for TTR activators: TTR transcription inhibitors in HuH7 cells | inhibition, % at 16.7 µM | hit rate 4% among 1,100 | shares compounds with TTR transcr act | HuH7 TTR promoter-Gaussia luciferase reporter, luminescence;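 active = average inhibition above the solvent-only control wells' mean plus 3 SD, cut at about 15% in these data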;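 note: 0% = cells with DMSO only and 100% = cells with inhibitor control FD; inhibitors lower well luminescence so higher value means more inhibition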
# TTR act confirm: confirmation of human transthyretin transcription activators. shares compounds with TTR transcr act. SHSY5Y TTR promoter Gaussia luciferase, luminescence; 100% = purified Lucia enzyme wells, no cells. activation, % at 16.7 µM. 1,100 tested, under 10 active;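 active = mean activation above a set limit taken from the earlier primary screen, cut at about 11% in these data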;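 note: 0% = DMSO-treated cells and 100% = recombinant Lucia luciferase without cells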
# * hit, by the source's call.
SMILES,TTR transcr act,others
Cc1onc(-c2ccccc2Cl)c1C(=O)N(C)Cc1ccccc1,3,
Cc1cccc(C(=O)N[C@@H]2CC[C@@]34CCCN3C(=O)CCC[C@H]4[C@H]2C)c1,0,
OC(c1ccccc1)c1ccccc1CN1CCCNC1=S (stereo not given),-1,
Cc1ccccc1CN1CCN(S(=O)(=O)c2cccc3nsnc23)CC1,12*,HuH7 TTR inh=-17;TTR act confirm=1
CCCS(=O)(=O)NC(=O)C1(C)CCN(C(=O)c2cccc3ccccc23)C1 (stereo not given),5,
C=CC[C@@H](CC(=O)NCCO)C(=O)NC[C@H](OC(=O)[C@@H](CC=C)Cc1ccc(F)cc1)c1ccccc1,-2,
COc1ccccc1N1C(=O)[C@@H]2C(C(=O)CN3C(=O)c4ccccc4C3=O)=NN[C@@H]2C1=O,-1,
O=c1c2cc3cc4c(cc3nc2ncn1CCc1ccccc1)OCO4,0,
COCCn1c(=S)[nH]c2cc(C(=O)N3CC(C)CC(C)C3)ccc2c1=O (stereo not given),-2,
COc1ccc(N(CC(=O)N2CCN(c3ccc(Cl)cc3)CC2)S(=O)(=O)c2c(C)n[nH]c2C)cc1,-1,
N=c1sccn1CC(=O)Nc1cccc2ccccc12,2,
Cc1cc(C)cc(Oc2nc(-c3ccccc3)cc(C)c2S(C)(=O)=O)c1,3,
COc1ccc(S(=O)(=O)N2CCOC2CNC(=O)C(=O)NCc2ccccc2OC)cc1 (stereo not given),-1,
CN(C)/C=C1/C=C(C=O)OC1=O,4,
CCOC(=O)c1ccc(NC(=O)c2cccc(C)c2[N+](=O)[O-])cc1,1,
COC(=O)c1cn(-c2ccccc2)nc1-c1ccncc1,-3,
CC(OC(=O)Cn1cc(C(F)(F)F)ccc1=O)C(=O)N(C)c1ccccc1 (stereo not given),1,
O=C(OCc1cn(Cc2ccc(F)cc2)nn1)N1CCCC1,0,
CCOC(=O)C1(Cc2ccccc2)CCN(Cc2cn[nH]c2-c2ccccc2)CC1,-1,
CC(C)C[C@H]1CNC(=O)C(=O)N1C[C@H](C)NC(=O)Cc1ccccc1,15*,HuH7 TTR inh=0;TTR act confirm=0
CN1C(=O)C2(OCC(CO)([N+](=O)[O-])CO2)c2ccccc21 (stereo not given),-1,
CC(C)C(=O)Nc1nnc(-c2ccccc2)o1,-1,
CC(Oc1ccccc1)C(=O)N1CCCc2ccccc21 (stereo not given),10*,HuH7 TTR inh=-16;TTR act confirm=1
O=C(NCc1ccco1)c1cc(-c2ccccc2)nn1CC1CC(c2cccnc2)=NO1 (stereo not given),10*,HuH7 TTR inh=-10;TTR act confirm=0
CC(CCc1ccccc1)NC(=O)Cc1ccc(Br)cc1 (stereo not given),0,
SMILES,TTR transcr act,others
CCOC(=O)c1c(CNc2ccncc2)n(C)c2cc(Br)c(O)cc12,-1,
COc1ccc(NC(=O)/C=C/C(=O)O)c(OC)c1,2,
Cc1c(-c2ccccc2)nc(N)c(C#N)c1-c1cccnc1,12*,HuH7 TTR inh=-6;TTR act confirm=-1
O=C(COC(=O)c1cc(Br)ccc1O)NC12CC3CC(CC(C3)C1)C2,0,
O=C(O)CC/C(=N/NC(=O)c1cccs1)c1ccccc1,-1,
COc1cc(CN2CCCC(CO)(Cc3ccccc3)C2)ccc1O (stereo not given),-1,
Cc1nn(-c2ccccc2)c(C)c1C(=O)NCCc1ccccc1,-1,
CC(NC(=O)[C@H](C)NC(=O)c1ccco1)c1ccc(S(N)(=O)=O)cc1 (stereo not given in full),-1,
COC(=O)c1cnc(Nc2nc(C(N)Cc3ccccc3)cs2)nc1C(F)(F)F (stereo not given),0,
COC(=O)c1ccccc1NC(=O)c1nc2nc(C)cc(C(F)F)n2n1,9.8*,HuH7 TTR inh=-9;TTR act confirm=0
O=C(Nc1ncccc1Cl)c1cccc(F)c1,12*,HuH7 TTR inh=-17;TTR act confirm=0
COC(=O)c1cn(-c2ccccc2)nc1-c1ccc(OC)cc1,-3,
COc1cc(NS(=O)(=O)c2ccc(NC(=S)NC(C)=O)cc2)nc(OC)n1,17*,HuH7 TTR inh=-20;TTR act confirm=-1
COc1ccc2cc3c(N)nn(C(=O)c4ccc(Cl)c([N+](=O)[O-])c4)c3nc2c1,-1,
NC(=O)NCc1ccc(F)cc1,0,
N#CCCN(CCCN1CCOCC1)CN1C(=O)c2ccccc2C1=O,31*,HuH7 TTR inh=-10;TTR act confirm=-1
COc1cccc(N2C(=O)C3NN=C(C(=O)CN4C(=O)c5ccccc5C4=O)C3C2=O)c1 (stereo not given),18*,HuH7 TTR inh=-5;TTR act confirm=0
CCOC(=O)N1CCN(S(=O)(=O)N2CCCC(C(=O)NC(C)c3ccccc3)C2)CC1 (stereo not given),2,
O=C(O)CSCC(=O)Nc1cccc2ccccc12,10.0*,HuH7 TTR inh=-6;TTR act confirm=0
CCc1noc(C)c1C(=O)OCC(=O)c1ccccc1OC,0,
COc1cccc(NC(=O)COC(=O)c2c3c(nc4ccccc24)CCC(C)C3)c1 (stereo not given),11*,HuH7 TTR inh=-3;TTR act confirm=0
CC(=O)c1cc(C#N)c(Oc2ccccc2)nc1C,-2,
Cc1cccc(Cn2cc(COC(=O)NCCc3c[nH]c4ccccc34)nn2)c1,1,
Cc1cc(C(F)F)n2nc(C(=O)O)nc2n1,0,
Cn1nc2c(c1C(=O)N1CCCC(C(=O)c3cc(F)ccc3F)C1)CCCC2 (stereo not given),12*,HuH7 TTR inh=-19;TTR act confirm=-1
SMILES,TTR transcr act,others
C#CCN1CC(N(C)CCOC(=O)c2ccc(C(C)(C)C)cc2)CS1(=O)=O (stereo not given),1,
O=c1c2c3c(sc2n2c(=S)[nH]nc2n1-c1ccccc1)CCC3,1,
Cc1cnc(NC(=O)CSc2nnc(-c3ccccc3)o2)s1,-2,
Clc1cccc(Cl)c1-c1noc(CN2CCOCC2)n1,4,
Cc1nc(CC(C)C)cc(C(=O)N2CCCC(Nc3ccc(C)c(C)c3)C2)n1 (stereo not given),1,
CCn1c(SCC(=O)Nc2ccc(OC)cc2)nc2nc3c(cc2c1=O)CCCC3,-1,
COc1ccccc1-c1nnc(SCC#CCOC(=O)c2ccc(F)cc2)o1,-1,
Nc1cc(C(=O)OCC(=O)NNC(=O)c2ccccc2F)ccc1Cl,4,
Cc1ccccc1C(=O)NC1CCCCN(Cc2cccc(Cl)c2)C1=O (stereo not given),-1,
CN(/N=C/c1ccc([N+](=O)[O-])o1)c1ccccc1,-2,
N#CCC(CNc1ncc(C(F)(F)F)cc1Cl)OC(=O)c1ccc(Cl)cc1Cl (stereo not given),1,
COc1ccc(OCC(=O)NC(=O)c2ccccc2OC)c([N+](=O)[O-])c1,0,
CCn1ccc(C(=O)N2CCN(c3ncccn3)CC2)n1,-1,
O=C(CCC(=O)N1CCCCCC1)NCc1ccc(F)cc1,0,
O=C1c2ccccc2C(=O)N1CCN1CCCCC1,-2,
CCn1c(SCC(=O)NCc2ccccc2)nc2nc3c(cc2c1=O)CCCC3,-1,
O=C(CSc1ncccc1C(=O)O)c1ccc2ccccc2c1,12*,HuH7 TTR inh=-17;TTR act confirm=1
COC(=O)c1c(C)nc2nonc2c1N,0,
CCCC[C@H]1C2CC(OC(=O)NCCCC(=O)OCC)C(C2)[C@H]2CCCCN21 (stereo not given in full),2,
COc1ccc(-n2c(=O)c3c4c(sc3n3c(=S)[nH]nc23)CCC4)cc1,-2,
CCOC(=O)CC1(C)Oc2ccccc2N1S(=O)(=O)c1ccc(C)cc1 (stereo not given),5,
